Test results as given in PubChem BioAssay.

assay: 384-well plate pilot, post-Golgi transport modulator project, inhibition of yeast transport mutant growth (AID 636; in the data active = inhibition above about 31%); conditions: absorbance 615 nm, about 18 h, hits give high values

inhibition, inactive:
c1ccc(Cc2ccc(OCCn3cncn3)cc2)cc1 -3.92%, Cc1cccc(Nc2nc3c(c(=O)n(C)c(=O)n3C)n2Cc2ccccc2)c1 -4.32%, Cc1nn(C)c(C)c1CNC(=O)c1cc2n(n1)C(C(F)(F)F)CC(c1cccs1)N2 (stereo not given) 0.41%, COc1ccc(CNc2nc3nc(C)cc(C)n3n2)cc1OC -1.71%, CCOC(=O)c1ccc(N2C(=O)C3CC=CCC3C2=O)cc1 (stereo not given) -6.4%, CC(C(=O)NCCCN1CCOCC1)n1cccc1C(=O)c1ccccc1 (stereo not given) -2.37%, Cc1nc(NC2=NCN(CC3CCCO3)CN2)nc2ccccc12 (stereo not given) -5.07%, COCCOC(=O)C1=C(N)OC2=C(C(=O)CC(C)(C)C2)C1c1cccnc1 (stereo not given) -5.95%, CC(C)(C)NCc1cc2ccccc2[nH]c1=O -9.05%, COc1ccc(-c2noc(-c3cc(Cl)ccc3Cl)n2)cc1OC -2.67%, CCC(=O)Nc1ccc(Cl)c(NC(=O)C(C)C)c1 -7.97%, COC(=O)c1cc2ccsc2n1CC(=O)Nc1cc(C)cc(C)c1 1.92%, COc1ccc(-c2nnc(SCC#N)o2)cc1 -5.47%, Cc1nc(C)c(C(=O)C2=C(O)C(=O)N(CCN3CCOCC3)C2c2cccnc2)s1 (stereo not given) -3.95%, Cc1ccc(NC(=O)CCC(=O)OCC(F)(F)C(F)F)cc1 -0.65%, CN(C)c1ccc2c(c1)OC(N)=C(C#N)C2c1cccc(F)c1 (stereo not given) -3.24%, CCN1CCN(CCCNC(=O)C2c3ccccc3C(=O)N(C)C2c2ccc(OC)cc2)CC1 (stereo not given) -1.64%, Cc1oc(-c2ccc(Cl)cc2)nc1CS(=O)CC(=O)NCCCN(C)C1CCCCC1 (stereo not given) -2.99%, CC(C)CCN1CC(C(=O)NCc2ccccc2)CC1=O (stereo not given) 1.28%, CC1CCN(S(=O)(=O)c2ccc3[nH]cc(C(=O)NCCN4CCOCC4)c(=O)c3c2)CC1 -6.67%, Cc1ccc(S(=O)(=O)N(C)Cc2cc3ccccc3[nH]c2=O)cc1 0.26%, CC(=O)N1CCN(c2ccc(S(=O)(=O)N3CCCCC3)cn2)CC1 -0.39%, CCOC(=O)c1cnc(-n2nc(C)cc2C)nc1Nc1cccc(C(C)=O)c1 1.32%, Fc1ccc(NCc2nnc(SCc3nnc(-c4ccccc4)o3)n2CC2CCCO2)cc1 (stereo not given) -0.54%, O=C1Nc2ccccc2OC1CC(=O)N1CCCC1 (stereo not given) -2.53%

assay: growth suppression of yeast trafficking mutant, preliminary HTS, modulators of trafficking downstream of Golgi apparatus project, 1536-format plate, OD 615 nm (AID 637); conditions: yeast transport mutant growth, absorbance 615 nm, 18 h; hits give high values

inhibition, inactive:
CN(Cc1cccs1)c1ncnc2sccc12 1.27%, CCOC(=O)N1CCN(C(=O)CN(c2ccc(C)cc2)S(=O)(=O)c2c(C)noc2C)CC1 6.51%, Cc1c2c(nc3nc4ccccc4n13)CC(C)(C)CC2=O 4.43%, COc1ccccc1OC(=O)c1ccc2nsnc2c1 -6.55%, CCN(CCCNC(=O)c1cn(CC)c2ccc(S(=O)(=O)N(C)C)cc2c1=O)c1cccc(C)c1 4.26%, O=C(O)C1CC(=O)N(c2ccc(OCc3ccccc3Cl)cc2)C1 (stereo not given) 17.8%, C=CCOc1ccc(C2C(C(=O)c3ccco3)=C(O)C(=O)N2Cc2cccnc2)cc1 (stereo not given) 8.69%, [N-]=[N+]=CC(=O)CC(c1ccccc1)N1C(=O)c2ccccc2C1=O (stereo not given) -4.29%, CCC1(c2ccc(F)cc2)NC(=O)N(CC(=O)c2ccc[nH]2)C1=O (stereo not given) -4.83%, c1csc(-c2nc3nc4ccccc4nc3n2Cc2ccc3c(c2)OCO3)c1 0.79%, Cc1n[nH]c(C)c1S(=O)(=O)N1CCN(c2ccccn2)CC1 -4.29%, Cn1c(=O)c2c(nc(NCCc3ccccc3)n2CC(=O)NCCc2ccccc2)n(C)c1=O 9.68%, Cc1cc(Br)ccc1NC(=O)CCN1C(=O)c2ccncc2C1=O -9.18%, COc1ccccc1Oc1coc2c(CN3CCN(C)CC3)c(O)ccc2c1=O 1%, O=C(Nc1ccccc1N1CCN(c2ccc(F)cc2)CC1)c1ccccc1 4.13%, c1ccc(Cc2ccc(OCCn3cncn3)cc2)cc1 -7.38%, Cc1cccc(Nc2nc3c(c(=O)n(C)c(=O)n3C)n2Cc2ccccc2)c1 2.86%, Cc1nn(C)c(C)c1CNC(=O)c1cc2n(n1)C(C(F)(F)F)CC(c1cccs1)N2 (stereo not given) 0.32%, COc1ccc(CNc2nc3nc(C)cc(C)n3n2)cc1OC 7.21%, CCOC(=O)c1ccc(N2C(=O)C3CC=CCC3C2=O)cc1 (stereo not given) -10.2%, CC(C(=O)NCCCN1CCOCC1)n1cccc1C(=O)c1ccccc1 (stereo not given) 0%, Cc1nc(NC2=NCN(CC3CCCO3)CN2)nc2ccccc12 (stereo not given) -3.81%, COCCOC(=O)C1=C(N)OC2=C(C(=O)CC(C)(C)C2)C1c1cccnc1 (stereo not given) -1.31%, CC(C)(C)NCc1cc2ccccc2[nH]c1=O -2.5%, COc1ccc(-c2noc(-c3cc(Cl)ccc3Cl)n2)cc1OC -4.52%, CCC(=O)Nc1ccc(Cl)c(NC(=O)C(C)C)c1 6.07%, COC(=O)c1cc2ccsc2n1CC(=O)Nc1cc(C)cc(C)c1 14.3%, COc1ccc(-c2nnc(SCC#N)o2)cc1 0.65%, Cc1nc(C)c(C(=O)C2=C(O)C(=O)N(CCN3CCOCC3)C2c2cccnc2)s1 (stereo not given) 12.9%, Cc1ccc(NC(=O)CCC(=O)OCC(F)(F)C(F)F)cc1 -7.67%, CN(C)c1ccc2c(c1)OC(N)=C(C#N)C2c1cccc(F)c1 (stereo not given) 4.75%, CCN1CCN(CCCNC(=O)C2c3ccccc3C(=O)N(C)C2c2ccc(OC)cc2)CC1 (stereo not given) -0.79%, Cc1oc(-c2ccc(Cl)cc2)nc1CS(=O)CC(=O)NCCCN(C)C1CCCCC1 (stereo not given) 5.56%, CC(C)CCN1CC(C(=O)NCc2ccccc2)CC1=O (stereo not given) -0.83%, CC1CCN(S(=O)(=O)c2ccc3[nH]cc(C(=O)NCCN4CCOCC4)c(=O)c3c2)CC1 -3.06%, Cc1ccc(S(=O)(=O)N(C)Cc2cc3ccccc3[nH]c2=O)cc1 -6.91%, CC(=O)N1CCN(c2ccc(S(=O)(=O)N3CCCCC3)cn2)CC1 -0.16%, CCOC(=O)c1cnc(-n2nc(C)cc2C)nc1Nc1cccc(C(C)=O)c1 -4.35%, Fc1ccc(NCc2nnc(SCc3nnc(-c4ccccc4)o3)n2CC2CCCO2)cc1 (stereo not given) 15.4%, O=C1Nc2ccccc2OC1CC(=O)N1CCCC1 (stereo not given) 0.66%
